Experimental data as given in PubChem BioAssay (NCI).
This is part of a sample that, as a whole, favours compounds with a hit. Of some 83,000 tested, about 20% had one in any assay.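 Each cell line was grown in a 96-well plate and treated with one concentration of compound for 48 hours. Values below 10 were considered active.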 Unmarked numbers belong to inactive results. The source made the active and inactive calls.

Experiments:
Assay in all cases: NCI-60 one-dose screen, 48 h (100 = growth as untreated, 0 = no growth, -100 = all killed)
SK-MEL-2 melanoma = conditions: 10 µM unless noted
EKVX NSCLC = conditions: 10 µM unless noted
SN12C renal = conditions: 10 µM unless noted
UO-31 renal = conditions: 10 µM unless noted
TK-10 renal = conditions: 10 µM unless noted
ACHN renal = conditions: 10 µM unless noted
CCRF-CEM leukemia = conditions: 10 µM unless noted
MOLT-4 leukemia = conditions: 10 µM unless noted
SR leukemia = conditions: 10 µM unless noted
RPMI-8226 leukemia = conditions: 10 µM unless noted
OVCAR-8 ovarian = conditions: 10 µM unless noted
OVCAR-5 ovarian = conditions: 10 µM unless noted
OVCAR-4 ovarian = conditions: 10 µM unless noted
SK-OV-3 ovarian = conditions: 10 µM unless noted
IGROV1 ovarian = conditions: 10 µM unless noted
OVCAR-3 ovarian = conditions: 10 µM unless noted
NCI/ADR-RES ovarian = conditions: 10 µM unless noted
CAKI-1 renal = conditions: 10 µM unless noted
A498 renal = conditions: 10 µM unless noted
HS 578T breast = conditions: 10 µM

Row | SMILES | growth (SK-MEL-2 melanoma) | growth (EKVX NSCLC) | growth (SN12C renal) | growth (UO-31 renal) | growth (TK-10 renal) | growth (ACHN renal) | growth (CCRF-CEM leukemia) | growth (MOLT-4 leukemia) | growth (SR leukemia) | growth (RPMI-8226 leukemia) | growth (OVCAR-8 ovarian) | growth (OVCAR-5 ovarian) [%] | growth (OVCAR-4 ovarian) | growth (SK-OV-3 ovarian) | growth (IGROV1 ovarian) | growth (OVCAR-3 ovarian) | growth (NCI/ADR-RES ovarian) | growth (CAKI-1 renal) | growth (A498 renal) | growth (HS 578T breast)
1 | c1ccc(C2=Nc3ccccc3SC2)cc1 | 105% | 87.3% | 107% | 67.8% | 105% | 95.4% | 86.9% | 111% | 107% | 93.8% | 101% | 98.6 | 91.5% | 110% | 88.6% | 99.4% | 113% |  |  | 
2 | C#CCNC(=S)N/N=C(\C)c1ccccn1 | 74.3% | 22.1% | 13.4% |  | 50.9% | 15.7% | 13.4% | 3.54% (active) | 3.06% (active) | 12.9% |  | 35.1 | 29.1% | 30.8% | 5.45% (active) | 16.6% | 8.45% (active) | -13.6% (active) | 16.7% | 70.2%
3 | NC(N)=N/N=C\c1cccc(OCc2ccccc2)c1 | 61.4% | 80.7% | 86.6% | 63.9% | 78.6% | 87.4% | 82.2% | 80.1% | 19.4% | 69.6% | 89.3% | 85.3 | 64.3% | 81.6% | 74.7% | 79.1% | 76.5% |  |  | 
4 | COc1cccc2nc(Nc3cccc(NC(=O)c4ccc(N5CCN(C)CC5)c(C(F)(F)F)c4)c3)ccc12 | 77.4% | 66.7% | 45.7% | 22.1% | 51.1% | 26.8% |  | -16.6% (active) | -7.69% (active) | 7.17% (active) | 30.7% | 61.5 | 39.5% | 81.7% | 28.6% | 29.6% | 43.9% |  | 64.4% | 32.6%
5 | Fc1ccc(-c2nnc(N3CCOCC3)c3ccccc23)cc1 | 111% | 69.5% | 95% |  | 138% | 103% | 124% | 243% |  | 111% | 111% | 108 | 112% | 109% | 104% | 109% | 109% |  | 105% | 114%
6 | CC[C@H](Nc1nc(N)nc(C2CC2)c1C#N)c1nc2cccc(NCc3ccc(C(=O)NO)cc3)c2c(=O)n1-c1ccccc1 | 26.2% | 0.322% (active) | 9.34% (active) | -80% (active) | 5.55% (active) | -21% (active) | 8.87% (active) |  | -0.809% (active) | 4.07% (active) | 1.08% (active) | 14.8 | 8.75% (active) | -9.63% (active) | 2.3% (active) | 9.13% (active) | 45.8% |  | -8.64% (active) | 13.5%
7 | CCCCCCCCNC(C)C(O)c1ccc(SC(C)C)cc1 (stereo not given) | 71.4% | 25.2% | 60.9% | 29.5% | 6.81% (active) |  | -0.667% (active) | -46.6% (active) | -55% (active) | 14.8% | -5.31% (active) |  | 63.9% | 83.9% | 18.8% | -83% (active) | 47.8% |  | 96.8% | 49.2%
8 | O=C(c1ccc(C(F)(F)F)c(Cl)c1)N(Cc1ccc(Cl)cc1)c1ccc(-c2cc(C(F)(F)F)[nH]n2)c(O)c1 | -18.3% (active) | 0.0577% (active) | 14.6% |  | 5.25% (active) | 3.03% (active) | 10.4% | 9.19% (active) | 20% | 1.58% (active) | 11% | 17.3 | 19.9% | -4.32% (active) | 15.2% | 6.9% (active) | 2.97% (active) | 1.19% (active) | -21.4% (active) | 3.66% (active)
9 | CN1CCN(Cc2ccc(NC(=O)c3cncc(C#Cc4ccc(N)nc4)c3)cc2C(F)(F)F)CC1 | -47.8% (active) | 7.69% (active) | 4.16% (active) |  | 12.7% | -3.03% (active) | 13% | 5.85% (active) | 1.34% (active) | 1.97% (active) | 20.1% | 12.5 | -8.78% (active) | -11% (active) | -18.2% (active) | 27.2% | 25.6% | 8.16% (active) | -33.8% (active) | -21.9% (active)
10 | CC(C)c1[nH]ncc1-c1nc2ccc3[nH]ncc3c2c2c1CCCC2 | 68.6% | 13.5% | 35.2% |  | 22.7% | 16.8% | 28.8% | 9.07% (active) | 6.47% (active) | 33.9% | 37.2% | 48.7 | 75.8% | 16.5% | 21.9% | 46.8% | 66.1% | 17.6% | -12.7% (active) | -1.07% (active)
11 | COc1ccc(C2C3CCc4ccccc4C3=NN2C(=O)c2cc(OC)c(OC)c(OC)c2)cc1O (stereo not given) | 75.4% | 89.6% | 114% | 79.9% | 101% | 98.1% | 88.9% | 90.5% | 64.2% | 45.7% | 99.4% | 101 | 103% | 88% | 46.6% | 109% | 102% |  |  | 
12 | Cn1c(=O)c2[nH]c(Cc3ccc4c(c3)OCO4)nc2n(C)c1=O | 122% | 97.8% | 95.1% | 93.5% | 113% | 92.1% | 87% | 122% | 120% | 88.8% | 105% | 90.5 | 88.2% | 107% | 106% | 104% | 107% |  |  | 
13 | C=C(C)[C@@H]1CC[C@]2(C)[C@H](CC=C3[C@@H]4C[C@](C)(C(=O)N5CCN(C)CC5)CC[C@]4(C)CC[C@]32C)[C@@]1(C)CCC#N | 76.4% | 85.6% | 75.2% |  | 75.8% | 80.4% | 34.1% |  | 39.4% | 32% | 74.7% | 88.2 | 62.9% | 63.3% | 76.4% | 55.3% | 75.6% | 63% | 97% | 81.4%
14 | CCN1CCN(Cc2ccc(NC(=O)c3nc4ccc5[nH]ncc5c4c4c3CCCC4)cc2C(F)(F)F)CC1 | 92% | 74.3% | -75.6% (active) | -91.8% (active) | -33.7% (active) | -97.1% (active) |  | -28.9% (active) | -29.2% (active) | -24.6% (active) | -59.3% (active) | 48.9 | 22.6% | 91.7% | -47.6% (active) | -70.5% (active) | 18.8% |  | 93.2% | 84.8%
15 | Cc1cc(-c2nnc(/C=C/c3ccc4c(c3)OCO4)o2)n[nH]1 | 30.1% | 90.6% | 85.5% | 70.1% | 81.8% | 95.7% |  | 69.7% | 18.7% | 66.5% | 91.5% | 92.2 | 96.8% | 80.6% | 40.7% | 63.4% | 31.3% |  | 73.2% | 80%
16 | COc1ccc(-c2nnc(SCC(=O)Nc3ccc(C(=O)/C=C/c4ccc(Cl)cc4)cc3)n2-c2ccccc2)cc1 | 100% | 102% | 101% | 73.8% | 109% | 107% |  |  |  | 83.8% | 100% | 107 | 92.4% | 99.5% | 93.5% | 97.8% | 102% |  | 116% | 96.9%
17 | CCCCCCCCCCCC1=NC(C)(C)CN1C(C)(C)CO | 49.4% | 64.6% | 59.8% | 46.7% | 70.3% | 56.7% | 26.6% | 74% |  | 1.29% (active) | 69.4% |  | 64.4% | 73.8% | 53.2% | 76.7% | 65% |  | 90.1% | 81.2%
